Screening results from PubChem BioAssay.
Most compounds without a hit are left out; they make up all but 2.4% or so of the library.
CHO-K1 Ca antag: M1 antagonist counterscreen hit in parental CHO-K1 cells | ATP-induced calcium, Fluo-8 fluorescence | inhibition, % at 3 µM | 0.6% of 360,000 active | AID 602250;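 active = inhibition above a per-plate cutoff, the plate's mean sample inhibition plus 3 SD, cut at about 24% in these data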
M1 PAM parental: nonselective activator or artifact in parental CHO-K1 calcium assay; ATP EC20, Fluo-8 calcium fluorescence; 0% at ATP EC20, 100% at ATP max; 0.02% of 360,000 active; AID 602247; activation, % at 3 µM;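 active = activation above the run cutoff, the mean activation of all test compounds plus 3 SD, cut at about 40% in these data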;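 note: peak over basal fluorescence ratio in a 140 s read after ATP addition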
CHO-K1 Ca ag: nonselective activator or artifact in parental CHO-K1 cells. AID 602248. Fluo-8 calcium fluorescence; scaled to maximal ATP response, vehicle zero. activation, % at 3 µM. 0.48% of 360,000 active; in the data active = activation above about 15%;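 note: untransfected CHO-K1 host cells lacking M1 receptor as counterscreen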
CHRM1 PAM: potentiates human M1 receptor response to acetylcholine; CHO-K1 hM1, Fluo-8 calcium fluorescence, ACh EC20; 0% = ACh EC20, 100% = maximal ACh; activation, % at 3 µM; 0.088% of 360,000 active; in the data active = activation above about 19%, passing the limit was not always enough
Target sequence (P11229 whole entry, looked up): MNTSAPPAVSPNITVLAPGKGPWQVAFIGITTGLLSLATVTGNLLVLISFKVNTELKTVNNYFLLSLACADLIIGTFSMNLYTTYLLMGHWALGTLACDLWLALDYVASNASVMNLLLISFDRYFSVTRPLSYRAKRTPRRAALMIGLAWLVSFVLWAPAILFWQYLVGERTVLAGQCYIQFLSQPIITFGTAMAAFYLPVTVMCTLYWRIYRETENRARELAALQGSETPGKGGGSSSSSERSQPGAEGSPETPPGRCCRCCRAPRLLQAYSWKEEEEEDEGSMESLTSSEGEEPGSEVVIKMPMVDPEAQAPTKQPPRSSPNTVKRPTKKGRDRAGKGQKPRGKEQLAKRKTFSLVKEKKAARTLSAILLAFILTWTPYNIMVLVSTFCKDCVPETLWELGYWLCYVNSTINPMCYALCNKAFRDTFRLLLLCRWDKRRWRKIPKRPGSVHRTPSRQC
M1 antag: blocks human M1 muscarinic receptor; P11229; CHO-K1 hM1, Fluo-8 calcium fluorescence, ACh EC80 antagonist; inhibition, % at 3 µM; 1.3% of 360,000 active; AID 588852;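 active = percent inhibition above its own plate's cutoff, namely the mean of that plate's compound wells plus 3 SD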;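 note: peak over basal fluorescence ratio during 140 s after agonist addition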
CHRM1 agonist: human M1 muscarinic receptor agonism. activation, % at 3 µM. CHO-K1 hM1, Fluo-8 calcium fluorescence, agonist mode; 0% DMSO, 100% acetylcholine EC100. P11229. AID 588814. 0.33% of 360,000 active;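 active = activation above the run's mean compound activation plus 3 SD, cut at about 16% in these data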;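 note: peak over basal fluorescence ratio within a 140 s kinetic read after compound addition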
Large screens that a line does not name were inactive.

CCOC(=O)c1ccc(NC(=S)NCCc2ccccc2F)cc1	CHO-K1 Ca antag 25, CHO-K1 Ca ag 15, M1 antag 61
Oc1[nH]c2ccccc2c1/C=N/N1CCCCC1	CHRM1 agonist 31.9
CCOC(=O)c1cc2occc2n1Cc1c(F)cccc1Cl	none
CC1(C)NC(=O)N(CC(=O)OCC(=O)Nc2cccc(F)c2)C1=O	none
COc1ccc(NC(=O)COC(=O)c2ccc(S(=O)(=O)N3CCCCCC3)cc2)c(OC)c1	none
CCC(C)Nc1nc2c(c(=O)n(C)c(=O)n2C)n1Cc1ccc(Cl)cc1 (configuration not stated)	none
CCOC(=O)N1CCC(Nc2nc3ccccc3n3cnnc23)CC1	none
Cc1ccc(-c2cccc(CN3CCN(C4CCN(C(C)C)CC4)C(CCO)C3)c2)o1 (configuration not stated)	M1 antag 31
Cc1ccc(-c2c(C(=O)N/N=C/c3ccco3)nnn2-c2nonc2N)cc1	CHO-K1 Ca ag 16
Cc1ccc(N2CC(C(=O)NC3CC3)CC2=O)cc1 (configuration not stated)	none
Cc1nc2nc(SCC(=O)N3CCOCC3)nn2c(C)c1Cc1c(F)cccc1Cl	none
Fc1cccc(Cc2noc(CN3CCCN(C4Cc5ccccc5C4)CC3)n2)c1	M1 antag 93
CC(C)[N+](C)(C)CC#CC(O)(c1ccccc1)c1ccccc1	M1 antag 99
CN1CCN(C(=O)c2ccc(COc3ccc(C(C)(C)C)cc3)o2)CC1	M1 antag 39
CC(=O)Nc1ccc(/C=N/N2CCCCC2)cc1	CHRM1 agonist 35
Cc1ccc(S(=O)(=O)N2CCOCC2)cc1NC(=O)COC(=O)CNC(=O)c1ccc(C(C)(C)C)cc1	none
CCN1CCCC1CNC(=O)c1ccc(Sc2ccccc2Cl)c([N+](=O)[O-])c1 (configuration not stated)	M1 antag 99.0
O=c1[nH]c(-c2ccccc2)nc(CN2CCCCC2)c1O	CHRM1 PAM 29
CCN(CC)CC(=O)NCC1(c2ccccc2)CCCC1	M1 antag 66
O=C(Nc1cccc(F)c1)C1CCN(c2nnnn2-c2ccccc2)CC1	CHO-K1 Ca antag 28.0
CCOC(=O)c1sc(NC(C)=O)cc1C	none
Cc1cc(C)c(NC(=O)C2CCCN2CCC(C)C)c(C)c1 (configuration not stated)	none
COc1cc(NC(=O)C/C(C)=N/NC(=O)C(=O)NCCO)c(OC)cc1Cl	CHO-K1 Ca antag 55.2
O=C(CSc1ccc2c(c1)OCCO2)NCc1ccccc1	none
CC(=O)Nc1cccc(-n2nnc(SCC(=O)Nc3ccc(F)c(Cl)c3)n2)c1	CHO-K1 Ca ag 22.0
COC(=O)c1c(C)[nH]c(C(=O)OCC(=O)N(CC(C)C)c2c(N)n(Cc3ccccc3)c(=O)[nH]c2=O)c1C	none
CCOC(=O)c1c(NC(=O)CN2C(=O)NC3(CCCCC3C)C2=O)sc(C)c1CC (configuration not stated)	CHO-K1 Ca ag 23
COc1ccc(N(C)S(=O)(=O)c2cccc(C(=O)Nc3ccc4c(c3)OCCO4)c2)cc1	none
CCN(CC)S(=O)(=O)c1cccc(NC(=O)COC(=O)c2ccc(Br)o2)c1	CHO-K1 Ca ag 25
Cc1c(CC(=O)O)c(=O)oc2cc(OCc3nn[nH]n3)ccc12	none
COc1ccc(N2CCN(C(=O)C3CC(=O)N(c4ccc(C)cc4)C3)CC2)cc1 (configuration not stated)	none
CCN(CC)C(=O)CCNS(=O)(=O)c1ccc(C)cc1	CHO-K1 Ca antag 28.2
CC(=NNc1nc2ccccc2o1)c1cc2ccccc2cn1	none
COc1ccc(C2C(C#N)=C(SCC(=O)Nc3ccc(C)cc3)NC3=C2C(=O)CC(C)(C)C3)cc1 (configuration not stated)	M1 antag 85, CHRM1 agonist 21
Cc1nc2nc(SCC(=O)NCCCN3CCCC(C)C3)nn2c(C)c1Cc1ccccc1Cl (configuration not stated)	M1 antag 63
CCn1c(SCC(=O)NCCc2ccccc2)nnc1-c1cccs1	none
Cc1cccc(C)c1NC(=O)COC(=O)c1cccc2c1C(=O)c1ccccc1C2=O	none
CCN(CC)CC#CCC(O)(c1ccccc1)C1CCCCC1 (configuration not stated)	CHO-K1 Ca ag 16.1, M1 antag 98.8
COc1cccc(CNc2ccc(C)c(Cl)c2)c1	CHO-K1 Ca ag 17
COC(=O)C(Sc1nc(C)cc(C)c1C#N)c1ccccc1 (configuration not stated)	none
C/C(=N\O)C(=O)NCc1ccncc1	CHO-K1 Ca antag 25
CC(C)(C)OC(=O)CNC(=O)c1nc[nH]c1C(=O)NCc1ccc(CNC(=O)OC(C)(C)C)cc1	M1 antag 34
CCCCNC(=S)Nc1ccc(Cl)cc1	CHO-K1 Ca antag 31
COc1cc(C(=O)OCC(=O)Nc2sccc2C(N)=O)cc(OC)c1OC	none
CCc1ccccc1NC(=O)Nc1cc(F)ccc1F	CHO-K1 Ca ag 25.4
COc1ccc(-c2c(-c3cc(OC)cc(OC)c3)n(C)c3ccc(Br)cc23)cc1	none
S=C(NCc1ccc(Cl)cc1)Nc1ccccc1	none
CCNC(=O)C(=O)Nc1ccc([N+](=O)[O-])cc1	none
C/C(CC(=O)Nc1cc(C)ccn1)=N\NC(=O)c1ccccc1C	none
CC1(c2ccccc2)NC(=O)N(CC(=O)Nc2ccccc2N2CCCC2)C1=O (configuration not stated)	CHRM1 agonist 16
Cc1ccc(C(=O)OCC(=O)N2CCNC2=O)c(C)c1	none
CC(C)(C)OC(=O)NCc1ccc(NC(=O)c2nc[nH]c2C(=O)NCCNC(=O)c2[nH]cnc2C(=O)Nc2ccc(CNC(=O)OC(C)(C)C)cc2)cc1	none
OC(C#Cc1ccccc1)(c1ccccc1)c1ccccc1	none
O=[N+]([O-])c1ccc(Sc2cccc[n+]2[O-])c2nonc12	CHO-K1 Ca antag 88, M1 antag 44
C/C(=N\NS(=O)(=O)c1ccc([N+](=O)[O-])cc1)c1ccc(NC(=O)c2ccco2)cc1	none
CCCCN1C(=N)N([C@@H](CCC)CN2CCC[C@H]2CN2C(N)=NC[C@@H]2Cc2ccccc2)C[C@H]1Cc1ccccc1	M1 antag 36
c1ccc2c(c1)CCc1c(-c3ccncc3)n[nH]c1-2	none
COc1ccc(-n2nc(C(=O)NCC(=O)NCCCN3CCCCCC3)c3ccccc3c2=O)cc1Cl	M1 antag 50.1
COc1ccc(CN(C)C(=O)C2CCN(C(=O)Nc3ccccc3)CC2)cc1	CHO-K1 Ca antag 26
OCCC1CN(Cc2nc(-c3ccc(F)cc3)cs2)CCN1CCc1ccccc1 (configuration not stated)	none
